ClpP mod = qHTS Assay for Activators of ClpP; purified B. subtilis ClpP, FRET peptide cleavage, 20 min; Potency, µM (titrated, usually from 57.5 µM), for the others: top-dose activity change, negative = active; ATP-dependent Clp protease proteolytic subunit (Bacillus subtilis (strain 168)), P80244; AID 651965, 2013; 340,000 compounds, 1.9% hits; active means well fitted falling curve with a large enough effect; inconclusive means small, poorly fitted or top-dose-only effect; inactive means no such curve, though single readings can be large or run the other way; further: potency means the concentration at half of the fitted maximal effect; the source files actives as falling curves though it sought activators and does not explain the sign; nearly all actives have a fitted effect of over 65% in size
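ClpP 10 microg/mL final, pH 8 Tris/KCl buffer with BSA, glycerol, Tween-20; compound pinned in; FRET-FV substrate; RT 20 min; Ex320/Em430; ΔFRET vs ADEP 5.8 microM, DMSO, no enzyme.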
MBNL1-CUG inh = MBNL1-poly(CUG) RNA binding inhibition. Q9NR56. TR-FRET MBNL1-His/biotin-(CUG)12 binding, 665/545 ratio. Potency, µM (titrated, usually from 57.5 µM), for the others: at the highest dose activity change, negative = inhibition, usual class: inhibitors. 280,000 compounds, 0.036% hits; active means well fitted inhibition curve with a large enough effect in the signal ratio, with a control signal flat, not every such curve was filed as active; inconclusive means small, poorly fitted or top-dose-only effect, or effect the other way, or a change in a side signal; inactive means no such curve, though single readings can be large or run the other way; the % refers to the signal ratio; further: potency means the concentration at half of the fitted maximal effect; on the % scale 0 is the no-effect control and ±100 the full control effect
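MBNL1-His + Biotin-(CUG)12, cpd titration 92 nM–58 uM; Tb anti-His Ab 0.055 ng/ul, SA-XL665 5 nM (final); 60 min RT; ratiometric 665/545 nm, Ex 340 nm; normalized to buffer and full-complex controls.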
Rango complex inh = inhibitors of Rango-importin beta complex formation; 340,000 compounds, 0.031% hits; Rango CFP/YFP FRET sensor + importin beta, 45 min; Potency, µM (titrated, usually from 92.2 µM), inactives show top-dose inhibition of complex formation; Q14974; AID 540263;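 further: potency means the concentration at half of the fitted maximal effect; 0% = DMSO wells and 100% = buffer wells lacking importin beta; nearly all actives have a fitted effect of over 15% in size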
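Inhibition scored from the CFP 486 nm/YFP 530 nm FRET ratio 45 min after adding 0.125 microM importin beta to 50 nM Rango biosensor preincubated 5 min with compound (room temperature, PBS with DTT, Tween-20, BSA). No-importin wells as positive control.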
CBFb RUNX1 block = inhibitors of human CBF-beta and RUNX1 interaction | Q01196+Q13951 | AlphaScreen CBFb-His/RUNX1-biotin binding, biochemical | Potency, µM (top dose mostly 59.8 µM), inactives show at the highest dose activity, negative = inhibition, hits mostly inhibitors | 230,000 tested, under 10 active | AID 1477; active means well fitted curve in the direction sought with a large enough effect; inconclusive means small, poorly fitted or top-dose-only effect, or another doubt; inactive means no such curve, though single readings can be large; an effect the other way counts as inactive or inconclusive; further: % of control where 0% means no effect
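Inhibition was taken as any reduction in AlphaScreen signal from the CBF-beta–RUNX1 pair (His and biotin tags, 30 nM each), measured after compound (15 min) and bead (90 min) incubations at room temperature.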
Rango release inh = prevents RanGTP from dissociating the Rango-importin beta complex | Biochemical FRET Rango-importin beta, RanGTP-induced dissociation | Potency, µM (doses to about 46.1 µM), without a hit: top-dose activity change, negative = inhibition | 340,000 compounds, 0.071% hits | AID 540253; further: potency means the concentration at half of the fitted maximal effect; % of control where 0% means no effect; nearly all actives have a fitted effect of over 45% in size
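Quantitative HTS using a FRET biosensor: 0.1 uM Rango, 0.25 uM importin beta, 0.6 uM Ran, 2 mM GTP, 0.2 uM RCC1 final, PBS with DTT, Tween-20 and BSA. Post-read taken 45 min after Ran addition.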
ClpP validation = inhibits B. subtilis ClpP protease, hit validation; shares compounds with ClpP mod; purified B. subtilis ClpP, FRET-FV substrate cleavage, 20 min; Potency, µM (top dose mostly 57.5 µM), without a hit: at the highest dose activity change, negative = inhibition, usual class: inhibitors; 470 compounds, 40% hits; active means well fitted curve in the direction sought with a large enough effect; inconclusive means small, poorly fitted or top-dose-only effect, or another doubt; inactive means no such curve, though single readings can be large; an effect the other way counts as inactive or inconclusive; further: potency means the concentration at half of the fitted maximal effect; on the % scale 0 is the no-effect control and ±100 the full control effect; nearly all actives have a fitted effect of over 70% in size
* marks the source's active call; other numbers are inactive results; ! = not confirmed by another sample; [ ] = another dose, or the depositor's remark. This is one part of a sample in which hits are shown more often than they occur. Unless noted, the call rests on the fitted dose curve.

For O=C(Nc1cccc(-c2cn3ccccc3n2)c1)c1cc2ccccc2oc1=O the results were ClpP mod 37%, MBNL1-CUG inh inconclusive, Rango complex inh 5%, CBFb RUNX1 block 25%, Rango release inh 7% and ClpP validation 14%.
CCOc1nc(-c2ccc(OC)cc2)ccc1-c1noc(C)n1 was read as ClpP mod -8%, MBNL1-CUG inh 1%, Rango complex inh inconclusive, CBFb RUNX1 block -6% and Rango release inh -29%.
CCS(=O)(=O)NCCc1cc2cc(C)c(C)cc2[nH]c1=O was read as ClpP mod -6%, MBNL1-CUG inh -12%, Rango complex inh 1%, CBFb RUNX1 block 1% and Rango release inh 1%.
COc1ccc2c(c1)CCc1c(C(=O)Nc3cc(C)n(Cc4ccc(Cl)cc4)n3)noc1-2 was read as ClpP mod 60%, MBNL1-CUG inh -3%, Rango complex inh 3%, CBFb RUNX1 block 2%, Rango release inh 2% and ClpP validation -17%.
For O=C(Cn1c(=O)sc2ccccc21)NCCOc1ccccc1F the results were ClpP mod 7.9µM*, MBNL1-CUG inh -9%, Rango complex inh 0%, CBFb RUNX1 block 15%, Rango release inh -7% and ClpP validation -1%.
Screening Fc1cc(F)c2nc(Nc3nc4cc5c(cc4s3)OCO5)sc2c1 returned ClpP mod 8.9µM*, MBNL1-CUG inh 2%, Rango complex inh 0%, CBFb RUNX1 block inconclusive, Rango release inh -8% and ClpP validation inconclusive.
O=C(Nc1ccc(Br)cc1)c1cc(-c2cccs2)nc2ccccc12 was read as ClpP mod 38% and ClpP validation 24µM*.
For COc1ccc(NC(=O)c2ccco2)cc1NC(=O)c1cc2ccccc2o1 the results were ClpP mod 80%, MBNL1-CUG inh 10%, Rango complex inh -2%, CBFb RUNX1 block 1%, Rango release inh -9% and ClpP validation 19µM*.
`O=S(=O)(NCCc1nnc2ccc(SCc3ccccc3Cl)nn12)c1ccccc1` gave ClpP mod -4%.
`O=C(NCCc1ccccc1)c1ccc(Nc2nc3ccccc3n3nnnc23)cc1` gave ClpP mod 294% and ClpP validation inconclusive.
`COc1nc(-c2ccc(C)cc2)ccc1-c1noc(-c2cccnc2)n1` gave ClpP mod inconclusive, MBNL1-CUG inh 4%, Rango complex inh -1%, CBFb RUNX1 block 0%, Rango release inh 10% and ClpP validation 19µM*.
COc1ccc(CNC(=O)c2[nH]c(C)c(C(C)=O)c2C)cc1 was read as MBNL1-CUG inh -2%, Rango complex inh -2% and Rango release inh -5%.
Screening CC1(C)CC(=O)c2cc(C(=O)Nn3cnnc3)c(=O)n(-c3ccccc3)c2C1 returned ClpP mod inconclusive, MBNL1-CUG inh -4%, Rango complex inh -5%, CBFb RUNX1 block -3% and Rango release inh 9%.
Screening O=c1[nH][nH]c2c1[C@H](CCc1cccc(Cl)c1)O[C@H](CCc1ccccc1)C2 returned ClpP mod 1%.
Cc1cc(C)cc(N(CC(=O)Nc2ccc(-c3nc4ccc(C)cc4s3)cc2)S(C)(=O)=O)c1 was read as ClpP mod 10µM*, Rango complex inh 1%, CBFb RUNX1 block 8%, Rango release inh 15% and ClpP validation 19µM*.
`COc1cccc(CN2CCCN(CC(=O)Nc3ccc4c(c3)OCCO4)S2(=O)=O)c1` gave ClpP mod 2%.
Cc1ccc(C(=O)c2cn(CC(=O)Nc3ccc(C)cc3Cl)c3nc(C)ccc3c2=O)cc1 was read as ClpP mod -2%.
CC1(C)Cc2c(C#N)c(N)n(-c3ccccc3)c(=O)c2CO1 was read as ClpP mod -6%, MBNL1-CUG inh 0%, Rango complex inh 7%, CBFb RUNX1 block 1% and Rango release inh 14%.
`O=C(O)C1=CC(=C(c2ccc(O)c(C(=O)O)c2)c2ccc(O)c(C(=O)O)c2)C=CC1=O` gave ClpP mod 4% and ClpP validation inconclusive.
`Cc1o[nH]c(=O)c1CCC(N)C(=O)O` (stereo unspecified) gave CBFb RUNX1 block 25%.
For O=C(Nc1nc(-c2cc3ccccc3o2)cs1)c1ccc(S(=O)(=O)N2CCCC2)cc1 the results were ClpP mod 160%, MBNL1-CUG inh 110%, Rango complex inh -7%, CBFb RUNX1 block 8% and Rango release inh 1%.
Screening COc1ccc(NC(=O)CC(C)n2nc(C)cc2C)cc1Cl (stereo unspecified) returned ClpP mod 0%.
`Cc1cccc(C)c1NC(=O)COC(=O)COc1ccc2c(C)cc(=O)oc2c1` gave ClpP mod 80%, MBNL1-CUG inh -16%, Rango complex inh 1%, CBFb RUNX1 block 1%, Rango release inh 28% and ClpP validation -28%.
`Cc1ccc2nc(-c3ccco3)c(Nc3ccccc3)n2c1` gave ClpP mod 3.2µM*!, MBNL1-CUG inh 2%, Rango complex inh 1%, CBFb RUNX1 block -7%, Rango release inh -2% and ClpP validation inconclusive.
CCN(CC)S(=O)(=O)c1ccc2c(c1)nc(CN(C)C(=O)Nc1ccc(C)c(Cl)c1)n2C was read as ClpP mod -5%.
CC1CCN(S(=O)(=O)c2ccc(NC(=O)c3cccs3)cc2)CC1 was read as ClpP mod 127%, MBNL1-CUG inh 8%, Rango complex inh -1%, CBFb RUNX1 block 3%, Rango release inh -13% and ClpP validation -1%.
Fc1ccc(C(c2nnc(-c3ccccc3)o2)N2CCN(c3ccccc3)CC2)c(Cl)c1 (stereo unspecified) was read as ClpP mod -2%.
`CC1=C(c2ccc(C)c(C)c2)S(=O)(=O)N(Cc2ccc(C(=O)NC(C)c3ccccc3)cc2)C1=O` (stereo unspecified) gave ClpP mod 5.6µM* and ClpP validation 34µM*.
CC(=O)Nc1ccc(S(=O)(=O)Nc2nc3ccccc3nc2Nc2cccc(O)c2)cc1 was read as MBNL1-CUG inh 5%, Rango complex inh -1%, CBFb RUNX1 block 9% and Rango release inh -5%.

Compound activity as filed in PubChem BioAssay.
